Here are results for 61 compounds from PubChem BioAssay AID1347051 (National Center for Advancing Translational Sciences (NCATS), 2019).

Screen size: about 1,400 compounds; about 980 (70%) were called active. About 16% were inconclusive and are not listed. Calls follow the shape of the full dose curve. The set was probably picked from earlier hits. Not all results are given here.
Potency is read from the fitted curve at half-maximal effect.

A short description of this test: Natriuretic polypeptide receptor (hNpr1) antagonism - Counterscreen GloSensor control cell line. Also: nearly all actives have a fitted effect of over 70% in size. Conditions: HEK293 GloSensor cGMP, SNP-stimulated, luminescence; series mostly up to 57.6 µM. Here is the method: cGMP production was measured using a circular permutated firefly luciferase (FLuc) enzyme functionally linked to the cGMP binding domain of human phosphodiesterase 5 (GloSensor technology pGS-40F, (Fan, F. et al. 2008). The cGMP-sensor was expressed in human embryonic kidney 293 (HEK-293) cells and FLuc activity was measured after stimulation with the NO-donor sodium nitroprusside (SNP). SNP activates the endogenously expressed soluble guanylyl cyclase (GC) producing cGMP which then binds to the GloSensor resulting in FLuc activation, the enzymatic activity of which can be measured as bioluminescence with addition of luciferin substrate. F. Fan, B. F. Binkowski, B. L. Butler, P. F. Stecha, M. K. Lewis, K. V. Wood, Novel genetically encoded biosensors using firefly luciferase. ACS Chem Biol 3, 346-351 (2008).
PROTOCOL TABLE (as described by Inglese J, Shamu CE and Guy RK. 2007) SEQUENCE No. (e.g., 1, 2, 3, etc.); PARAMETER (e.g., Cells, Incubation, Reagent, etc.); VALUE and DESCRIPTION. 1. Cells. Seed 1500 HEK293 cGMP-sensor cells per well in 4uL into Greiner 1536-well white/solid bottom high base, TC plates. 2. Incubation. Incubate plated cells at 37C in 5% CO2, 95% RH overnight. 3. Reagent. Add 1uL per well GloSensor reagent from Promega (2% final concentration) or CO2 independent media vehicle control to respective columns of Greiner 1536-well plates. 4. Incubation. Incubate plated cells at room temperature for 2 h, protect from light. 5. Compounds. Library compounds and DMSO vehicle control added at 23nL per well, transferred by Pin Tool. 6. Incubation. Incubate plated cells for 30 min. at room temperature, protect from light. 7. Detector. GloSensor baseline pre-read luminescence measured using CCD-based camera (Viewlux). 8. Compound. Add 1uL of sodium nitroprusside (SNP) to 50 uM final concentration to stimulate soluble guanylyl cyclase (GC) or CO2 independent media as vehicle control. 9. Incubation. Incubate treated cells at room temperature for 20 min., protect from light. 10. Detector. GloSensor post-SNP luminescence measured using CCD-based camera (Viewlux). NOTES (numbers refer to Sequence numbers above; values are from representative experiments) 1. HEK293 cells expressing GIP/pGS-40F were grown to 85-95% confluence (48-72 h) in T175 culture flasks (CO2 independent media supplemented with 10% FBS, 1% Pen/Strep antibiotics, and 1 ug/mL puromycin). Trypsinize and harvest cells from T175 culture flasks and filter through 40 um cell strainer. Cells counted with Invitrogen Countess (30,000,000 - 50,000,000 cells/flask). Cells diluted to a final concentration of 375 cells/uL in CO2 independent media and a Millipore multidrop used to dispense 1500 cells per well (4uL/well) into 13 1536-well Greiner White/Solid bottom, high base tissue-culture treated (TC) plates and one Aurora 1536-well Black/Clear bottom, low base, TC plate (for visual inspection of cell health throughout the duration of the assay). 2. Cells incubated for 24 h. at 37C in 95% RH incubator with metal lid having gas-exchange holes. 3. Prepare GloSensor Reagent (Promega): Reconstitute GloSensor luciferase substrate by adding 8.2mL Hepes buffer to 250mg substrate, mix well, protect from light and stored at -80C. Prepare a fresh 12% GloSensor solution in CO2 independent supplemented plating media (see above). Mix well and store at ambient temperature, protected from light. 1uL 12% GloSensor Luciferase Reagent added (2% final concentration) to respective columns of 13 x 1536-well Greiner plate with BioRaptr, 1uL CO2 independent plating media added to respective columns as vehicle control with BioRaptr. 4. Cells incubated for 2 h. at ambient temperature, protected from light with metal lid having gas-exchange holes. 5. 23nL of library compounds or DMSO vehicle control transferred to 13 Greiner white/solid bottom high base, TC plates in 11 interplate 1:3 titrations (see Yasgar, A. et al. 2008) with Pintool. 6. […]
On the technique in general: The purpose of a counterscreen is to sort out artefacts and off-target activity.
On to `Fc1ccc(CNC[C@H]2Cn3c(-c4ccc5c(c4)OCCO5)cnc3CO2)cc1`, for which the Potency result was “inactive”.

Regarding `COc1ccc(CC(=O)N2CCC(Cc3nc(-c4ccccc4)no3)CC2)cc1OC`, the Potency was 13.7 µM (active).

`Cc1noc(C)c1-c1cc(-c2ccccc2Oc2ccccc2)cn2cncc12`: the Potency result was “inactive”.

Turning to `COc1cccc(-c2noc(CC3CCN(C(=O)c4ccc(F)cc4)CC3)n2)c1`, the Potency was 4.85 µM (active).

Regarding `COc1ccc(OCC2(C)COc3ccc(C(=O)Nc4cccnc4)cc3N2)cc1` (stereo unspecified), the Potency was 49.8 µM (active).

With `Cc1noc(C)c1-c1cnc2[nH]cc(CC(=O)N3CCOCC3)c2c1`, the Potency was 22.2 µM (active).

Take `COc1ccc(-c2noc(CC3CCN(C(=O)Cc4ccccc4)CC3)n2)cc1`: the Potency is 27.3 µM (active).

As to `Cc1nn2c(c1-c1ccnn1C(C)C)N(CC1CCOCC1)CCC2`, the Potency entry is “inactive”.

Turning to `O=C(c1ccccc1)N1CCC(C(=O)N2CCC(Cc3nc(-c4ccc(F)cc4)no3)CC2)CC1`, the Potency is 13.7 µM (active).

With `COc1ccc(CN2C(=O)CO[C@H]3CN(Cc4ccc5c(c4)OCO5)C[C@H]32)cc1`, the Potency is 28 µM (active).

With `COc1cccc(C2C(C(=O)Nc3ccccc3)=C(C)N=C3SC=C(CC(=O)NCC(C)C)N32)c1` (stereo unspecified), the Potency result is “inactive”.

In the case of `CC(C)c1nncn1C1CCN(S(=O)(=O)c2cccc(Br)c2)CC1`, the Potency is 24.3 µM (active).

On to `CCN(CCCNC(=O)c1nnn2cc(-c3ccccc3)[nH]c(=O)c12)c1ccccc1`, for which the Potency entry is “inactive”.

On to `COc1ccc(-c2noc(CC3CCN(C(=O)Cc4ccc(C)cc4)CC3)n2)cc1`, for which the Potency is 30.6 µM (active).

For the compound `O=C1Nc2ccccc2CN(Cc2ccccc2)C12CCNCC2`, the Potency entry was “inactive”.

Consider `Cc1cccc(C(=O)N2CCC3(CC2)CC(N(Cc2ccc(F)cc2)C2CC2)CCO3)c1` (stereo unspecified), for which the Potency entry was “inactive”.

As to `COc1ccc(C2Cn3nnc(C(=O)N4CCN(C(=O)c5cccc(Cl)c5)CC4)c3CO2)cc1` (stereo unspecified), the Potency was 12.2 µM (active).

`O=C(c1ccc(F)cc1F)N1CCN(c2cc(-c3ccc(Cl)cc3)[nH]n2)CC1`: the Potency was 17.2 µM (active).

Regarding `O=C1NCN(Cc2ccc(Cl)cc2)C12CCN(Cc1ccccc1)CC2`, the Potency was 13.7 µM (active).

In the case of `COc1ccccc1Nc1cnc2ccc(N(C)Cc3cccnc3)nn12`, the Potency is 35.3 µM (active).

`COc1ccc(-c2noc(CC3CCN(C(=O)CC4CCCCC4)CC3)n2)cc1`: the Potency was 8.62 µM (active).

For the compound `CC1=NS(=O)(=O)N(C)C=C1C(=O)OCc1nc(-c2ccc(C)cc2)no1`, the Potency is 8.62 µM (active).

Turning to `CC(C)c1cc(C(=O)N2CCC(n3cc(-c4ccccn4)nn3)CC2)n(C)n1`, the Potency is 15.3 µM (active).

Regarding `Cc1nc(-c2ccncc2)ncc1C(C)Nc1ncnc(C)c1C` (stereo unspecified), the Potency was 19.3 µM (active).

On to `CN(Cc1csc(-c2ccccc2)n1)c1cc(C2CC(O)C2)nc(N)n1` (stereo unspecified), for which the Potency was 1.93 µM (active).

With `N#Cc1cccc(CN2CCC(C3=NC(O)c4cc(F)ccc4N3)CC2)c1` (stereo unspecified), the Potency was 19.3 µM (active).

Consider `CN(C)CCNC(=O)C(C)(C)Oc1nn(Cc2cccc(Cl)c2)c2ccccc12`, for which the Potency entry is “inactive”.

Regarding `COc1ccc(C(=O)N2CCC(n3cc(-c4nc(C(C)C)no4)nn3)CC2)cc1F`, the Potency entry is “inactive”.

Take `O=C1c2cnc(-c3ccc(Cl)cc3)nc2OCCN1Cc1ccccc1`: the Potency is 35.3 µM (active).

For `O=C(c1cc(F)ccc1Cl)N1CCN(c2cc(-c3ccc(F)cc3)[nH]n2)CC1`, the Potency is 24.3 µM (active).

With `Cc1ccc(C(=O)N2CCN(c3cc(-c4ccc(Cl)cc4)[nH]n3)CC2)c(C)c1`, the Potency is 6.11 µM (active).

Regarding `O=C(c1ccccn1)N1CC(Oc2ccc(-c3noc(C4CC4)n3)cc2)C1`, the Potency is 13.7 µM (active).

On to `O=C(c1ccccc1)N1CCNc2cnc(Nc3cccc(C(F)(F)F)c3)nc2C1`, for which the Potency was 22.2 µM (active).

For the compound `COc1cccc(NC(=O)Cn2c(N(C)Cc3ccccc3)nc(C)cc2=O)c1`, the Potency was 10.9 µM (active).

For `OC1(Cc2cc(-c3ccccc3)no2)CCN(c2ncncn2)CC1`, the Potency is 6.85 µM (active).

Turning to `CC(C)(C)c1csc(NC(=O)c2ccc3c(c2)OCCN(C2CCC2)C3)n1`, the Potency was 25 µM (active).

As for `O=C(c1ccc(F)cc1Cl)N1CCC(n2cc(-c3nc(-c4ccccc4)no3)nn2)C1` (stereo unspecified), the Potency was 4.32 µM (active).

Turning to `O=C(NCC1CC1)c1nc2c(o1)CCN(Cc1cccc(F)c1F)CC2`, the Potency was 22.2 µM (active).

As to `COc1ccc(-c2noc(CC3CCN(C(=O)Cc4ccc(OC)c(OC)c4)CC3)n2)cc1`, the Potency was 3.85 µM (active).

Consider `CC1(C(=O)NCc2ccc3c(c2)OCO3)CCc2cnc(NCc3ccccc3)nc21` (stereo unspecified), for which the Potency was 44.4 µM (active).

For `CCc1ccc(C(=O)N2CCN(c3cc(-c4ccc(F)cc4)[nH]n3)CC2)cc1`, the Potency is 21.7 µM (active).

In the case of `O=[S+]1([O-])NCC2(CCCN(Cc3ccc(C(F)(F)F)cc3)C2)Oc2ncccc21` (stereo unspecified), the Potency was 15.3 µM (active).

As for `O=C(Cc1c[nH]c2ncc(-c3ccccc3F)cc12)N1CCOCC1`, the Potency is 28 µM (active).

For the compound `O=C(c1ccc2cc[nH]c2c1)N1CCC2(CC1)N=C(c1ccc(Cl)cc1)NO2`, the Potency is 15.3 µM (active).

With `COc1ccc(C(CC(=O)N(C)Cc2cc(C3CC3)n[nH]2)c2ccccc2)cc1` (stereo unspecified), the Potency result is “inactive”.

`COc1cccc(CNC(=O)Cn2c(N(C)Cc3ccccc3)nc(C)cc2=O)c1OC`: the Potency was 24.3 µM (active).

Take `O=C(c1ccc(Cl)cc1)N1CCCC(n2cc(-c3nc(-c4ccccc4)no3)nn2)C1` (stereo unspecified): the Potency was 13.7 µM (active).

`O=C(NCc1nnc2cc(-c3nc(C4CC4)no3)ccn12)c1ccc(F)cc1Cl`: the Potency is 12.2 µM (active).

Turning to `C1CCC(COCCc2noc(C3CNC3)n2)C1`, the Potency was 21.7 µM (active).

`Cc1ccc(OCc2nc(C3CCN(C(=O)CCc4nc5ccc(Cl)cc5[nH]4)CC3)no2)cc1`: the Potency is 24.3 µM (active).

Regarding `COc1ccc(CCNC(=O)c2noc(-c3ccc(C)cc3)n2)cc1OC`, the Potency was 21.7 µM (active).

As for `Cc1c[nH]c(CN2CCCC(CCc3ccc(F)cc3F)C2)c(C)c1=O` (stereo unspecified), the Potency was 2.43 µM (active).

For `CC1(CCCCc2ccccc2)COc2ccc(C(=O)N3CC[S+](=O)([O-])CC3)cc2N1` (stereo unspecified), the Potency entry is “inactive”.

For the compound `Cc1cc(N2CCCC(Cn3cc(Cc4ccccc4)nn3)C2)nc(N)n1` (stereo unspecified), the Potency was 4.85 µM (active).

As for `Cc1nn2c(c1-c1ccccc1-c1ccccc1)N(CC1CC1)CCC2`, the Potency was 2.8 µM (active).

As to `Cc1cccc(CN2CCc3nc(C(=O)Nc4ccc(Cl)cc4)oc3CC2)c1`, the Potency is 8.86 µM (active).

For the compound `O=c1[nH]c(C2CCCN(Cc3ccccn3)C2)nn1-c1ccc(Cl)cc1` (stereo unspecified), the Potency is 9.68 µM (active).

With `COc1cccc(C2Cn3nnc(-c4nc(-c5ccccc5)no4)c3CO2)c1` (stereo unspecified), the Potency result was “inactive”.

Regarding `CN1CCN(C(=O)C(C)(C)Oc2nn(Cc3cccc(Cl)c3)c3ccccc23)CC1`, the Potency entry was “inactive”.

As for `COc1ccc(C2Cn3nnc(C(=O)N4CCN(C(=O)c5ccc(C)cc5C)CC4)c3CO2)cc1` (stereo unspecified), the Potency is 21.7 µM (active).

In the case of `Cc1ccc2c(c1)nc1n2[C@@H](CNS(=O)(=O)c2ccccc2)COC1`, the Potency is 35.3 µM (active).
